According to PubChem BioAssay (NCATS):
Several values for one entry are separate records, joined by “and”; a condition that tells them apart may be missing. Equal entries are not always repeated. Records with an inconclusive call do not appear. Activity calls are given as the source filed them. Calls come from the whole dose curve; as a rule, active = well fitted inhibition curve with a large enough effect; inconclusive = small, poorly fitted or top-dose-only effect; inactive = flat fitted curve, though single readings scatter.
% is set by controls: 0 for no effect and ±100 for the full control effect; potency is the fitted concentration of half-maximal effect.

Assay: Primary qHTS for inhibitors of nuclear receptor binding SET domain protein 2 (NSD2) in an isogenic RCH-ACV NSD2 p.E1099K mutant (9B) (AID 1645876); note: nearly all actives have a fitted effect of over 70% in size
Details: RCH-ACV (leukaemia line) NSD2 E1099K (9B) viability, CellTiter-Glo, 72 h; series mostly up to 44.9 µM; activity change, negative = viability loss: at the top concentration
For `Cc1c(CN2CCN(S(C)(=O)=O)CC2)sc2c(N3CCOCC3)nc(-c3cnc(N)nc3)nc12`, the Potency was 29 nM (active) and 74.2 nM (active). In the case of `Cn1c(=O)n(-c2ccc(C(C)(C)C#N)cc2)c2c3cc(-c4cnc5ccccc5c4)ccc3ncc21`, the Potency is reported as 103 nM (active) and 38.2 nM (active). In the case of `CNC(=O)c1ccccc1Nc1nc(Nc2ccc(N3CCOCC3)cc2OC)ncc1Cl`, the Potency is reported as 2.05 µM (active) and 2.35 µM (active). With `Cc1cc(CN2CCN(c3c(Br)cnc4nc(-c5ccc(N6CCN(C)CC6)cc5)[nH]c34)CC2)no1` the Potency was 205 nM (active) and 468 nM (active). For `c1cc(-c2cnn3cc(-c4ccc(OCCN5CCCCC5)cc4)cnc23)ccn1`, the Potency was 3.66 µM (active) and 3.72 µM (active). With `N#Cc1c(O)c2c(-c3ccc(-c4ccccc4O)cc3)csc2[nH]c1=O` the Potency was “inactive”. With `c1nc2nc(Nc3ccc(N4CCOCC4)cc3)nc(NC3CCCCC3)c2[nH]1` the Potency was 632 nM (active) and 662 nM (active). For `CC(C)[C@H](C(=O)Nc1ccc(C(=O)NO)cc1)c1ccccc1`, the “activity change, negative = viability loss” value was -98.1% (inactive). In the case of `O=c1[nH]nc(Sc2ncc([N+](=O)[O-])s2)n1-c1ccc2c(c1)OCCO2`, the Potency is reported as 7.42 µM (active). In the case of `NC(=O)c1cccc2cn(-c3ccc([C@@H]4CCCNC4)cc3)nc12`, the Potency is reported as 4.59 µM (active) and 2.63 µM (active). With `COc1cc(C(=O)NS(=O)(=O)c2ccccc2C)ccc1Cc1cn(C)c2ccc(NC(=O)OC3CCCC3)cc12` the Potency was “inactive”. In the case of `CN(c1ncccc1CNc1nc(Nc2ccc3c(c2)CC(=O)N3)ncc1C(F)(F)F)S(C)(=O)=O`, the Potency is reported as 5.17 µM (active).
